Measured values reported in PubChem BioAssay AID488789 (Broad Institute, 2010).
Entries with a potency or affinity are not part of this list. Inconclusive results are not listed. Activity calls are given as the source filed them.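 Rule for the calls: active = samples whose fitted half-maximal inhibition concentration is no more than ten times the top valid dose tested; inconclusive = flat response between -70 and -30, or invalid curve fit; inactive = flat within 30 of zero, potency above limit, or signal rising.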

Target: Trypsin (Sus scrofa) (UniProt P00761)
Sequence (P00761 whole entry, looked up): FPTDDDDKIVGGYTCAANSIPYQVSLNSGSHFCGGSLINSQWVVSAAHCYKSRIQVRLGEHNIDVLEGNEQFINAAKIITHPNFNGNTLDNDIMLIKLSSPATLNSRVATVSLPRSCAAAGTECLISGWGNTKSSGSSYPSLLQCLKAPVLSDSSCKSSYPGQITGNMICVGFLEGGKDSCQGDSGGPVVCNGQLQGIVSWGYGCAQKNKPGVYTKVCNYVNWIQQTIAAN
Assay: porcine trypsin inhibitors, dose response, selectivity assay for Rce1 protease inhibitor project, biochemical, quenched peptide fluorescence, cherry-pick (AID 488789);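 note: more negative means stronger trypsin inhibition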
Conditions: quenched peptide cleavage fluorescence; series mostly up to 10 µM

| Compound | outcome |
| --- | --- |
| O=C(Nc1cccc2ncccc12)c1cccnc1 | inactive |
| Cn1c(=O)c(C(=O)NCCO)c(O)c2ccccc21 | inactive |
| COc1ccc(C2c3c(ncn(CCN4CCOCC4)c3=N)Oc3ccc4ccccc4c32)cc1 (configuration not stated) | inactive |
| CCN(CC)CCNC(=O)c1[nH]c2ccc(OCc3ccccc3)cc2c1C | inactive |
| CCc1cc(=O)oc2cc(OCC(=O)N3CCC(C(=O)O)CC3)ccc12 | inactive |
| CC1CCN(Cc2c(C(=O)N/N=C/c3cccc(C(F)(F)F)c3)nnn2-c2nonc2N)CC1 | inactive |
| Nc1nonc1-n1nnc(C(=O)N/N=C/c2ccoc2)c1CSc1ccccc1 | inactive |
| Cc1cc(N/N=C/c2ccc(O)c(C)c2O)nc(-c2ccccc2O)n1 | inactive |
| O=C(O)c1ccc(N/N=C/c2ccc(-c3ccccc3Cl)o2)cc1 | inactive |
| CCc1ccc(Nc2n[n+](-c3ccccc3)c(/C=C/c3ccccc3)s2)cc1 | inactive |
| COC(=O)c1sccc1NC(=O)CSc1nnnn1-c1ccccc1C | inactive |
| O=C(NCCc1c[nH]c2ccccc12)OCCSS(=O)(=O)O | inactive |
| COc1ccccc1-c1nnc2sc(-c3ccc(N(C)C)cc3)nn12 | inactive |
| O=C1C(=O)N(C/C=C/c2ccccc2)c2ccccc21 | inactive |
| COc1ccccc1NC(=O)Cc1nnc(SCC(=O)Nc2nccs2)n1C | inactive |
| CC(/C=N\NC(=O)CN1CCN(S(=O)(=O)c2ccc(C)cc2)CC1)=C\c1ccccc1 | inactive |
| CN(C)CCCN(C(=O)c1cc(-c2cccs2)nc2ccccc12)c1nc2ccc(F)cc2s1 | inactive |
| CCOC(=O)C1CCCN(C(=O)CCn2nnnc2CN2CCOCC2)C1 (configuration not stated) | inactive |
| Cc1nc(N2CCOCC2)c2cc(-c3ccccc3)sc2n1 | inactive |

| Compound | outcome |
| --- | --- |
| CN1CCN(C(=O)c2ccc(-c3cccs3)s2)CC1 | inactive |
| Cc1cc(Cl)c2oc(C(=O)N3CCN(C(=O)c4ccco4)CC3)c(C)c2c1 | inactive |
| Cc1ccc2nc(N(CCN(C)C)C(=O)c3ccc4ccccc4c3)sc2c1 | inactive |
| Cc1cc(N)c2cc(NC(=O)/C=C/c3ccccc3Cl)ccc2n1 | inactive |
| C[C@@]12CCC=C[C@H]1[C@H](c1ccc(/C=C/c3ccccc3)cc1F)N(Cc1ccccc1)C2=O | inactive |
| CCn1cc(C(=O)N[C@H](C)c2ccccc2)c(=O)c2cc(F)c(N3CCN(C)CC3)cc21 | inactive |
| CC1Oc2ccccc2C=C1/C=N/NC(=O)[C@@H](C)NC(=O)OC(C)(C)C (some centres not stated) | inactive |
| Cc1nc(-c2ccc(Cl)cc2)sc1C1(C)CC(c2ccccc2Br)=NO1 (configuration not stated) | inactive |
| COC(=O)CSc1nc(N)c2c3c(sc2n1)C(c1ccccc1)SC(c1ccccc1)C3 (configuration not stated) | inactive |
| CCCOc1ccc(-c2c(C(=O)N/N=C/c3cccs3)nnn2-c2nonc2N)cc1 | inactive |
| CCO[C@@H]1OC(C(=O)N2CCN(Cc3ccccc3)CC2)=C[C@H](c2ccccc2)[C@H]1CCCO | inactive |
| COc1ccc(C2/C=C\CN(C(=O)c3ccc(C)cc3)[C@H](Cc3ccccc3)C(=O)N2Cc2ccc(F)cc2)cc1 (some centres not stated) | inactive |
| N#Cc1c(OCC(=O)c2ccccc2)nc2c(c1-c1ccco1)CCc1ccccc1-2 | inactive |
| O=C(O)CCc1ccc(-c2cccs2)n1Cc1ccco1 | inactive |
| CC(C)c1cccc(OCC(=O)Nc2ccc(S(=O)(=O)Nc3ccccn3)cc2)c1 | inactive |
| CC(C)c1ccc(NC(=O)COc2nncc3ccccc23)cc1 | inactive |
| CN(C)C(=O)COc1ccc2ccc(=O)oc2c1 | inactive |
| Cc1cccc2sc(N(CCN(C)C)C(=O)c3ccc4ccccc4c3)nc12 | inactive |
